Experimental data taken from doi:10.1101/2024.03.05.583629.

Biological target: pT7_6His-AlfaTag-HOXD13 (human, UniProt P35453 263-343)
Test: PADIT-seq
Conditions: dsDNA, one strand shown

Sequence of pT7_6His-AlfaTag-HOXD13 (P35453 263-343): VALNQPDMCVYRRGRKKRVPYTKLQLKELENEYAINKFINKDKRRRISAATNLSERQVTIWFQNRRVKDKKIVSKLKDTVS

**Q.** How did the binding signal turn out when “CTCGAGGATATCAAGATCTGGCCTCGGCTCCATAAAAGGAACCTCTAGCTAGCCGACTCACTATAGGGATAATCGCCCTGAGCAAAGACC” was run?
**A.** Its binding signal is 2.64 ± 0.0916 log2FC.

**Q.** Which binding signal does the source give for “CTCGAGGATATCAAGATCTGGCCTCGGCCTTTTATGGGGAACCTCTAGCTAGCCGACTCACTATAGGGATAATCGCCCTGAGCAAAGACC” here?
**A.** The binding signal was 3.37 ± 0.0902 log2FC.

**Q.** “CTCGAGGATATCAAGATCTGGCCTCGGCGTTTTACAAGGAACCTCTAGCTAGCCGACTCACTATAGGGATAATCGCCCTGAGCAAAGACC” was tested. Which binding signal did it give?
**A.** Its binding signal is 3.54 ± 0.0799 log2FC.

**Q.** With “CTCGAGGATATCAAGATCTGGCCTCGGCGTTTTATCCGGAACCTCTAGCTAGCCGACTCACTATAGGGATAATCGCCCTGAGCAAAGACC” as the sequence, how does the binding signal read?
**A.** The binding signal was 1 ± 0.0994 log2FC.

**Q.** With “CTCGAGGATATCAAGATCTGGCCTCGGCCTTTTATATGGAACCTCTAGCTAGCCGACTCACTATAGGGATAATCGCCCTGAGCAAAGACC” as the sequence, how does the binding signal read?
**A.** The binding signal was 2.91 ± 0.0779 log2FC.

**Q.** For “CTCGAGGATATCAAGATCTGGCCTCGGCATTTTAAGCGGAACCTCTAGCTAGCCGACTCACTATAGGGATAATCGCCCTGAGCAAAGACC”, which binding signal is on record?
**A.** The binding signal was 0.548 ± 0.1 log2FC.

**Q.** How did the binding signal turn out when “CTCGAGGATATCAAGATCTGGCCTCGGCACTTTAAAAGGAACCTCTAGCTAGCCGACTCACTATAGGGATAATCGCCCTGAGCAAAGACC” was run?
**A.** Its binding signal is 2.07 ± 0.0674 log2FC.

**Q.** With “CTCGAGGATATCAAGATCTGGCCTCGGCCTTTTAATCGGAACCTCTAGCTAGCCGACTCACTATAGGGATAATCGCCCTGAGCAAAGACC” as the sequence, how does the binding signal read?
**A.** The binding signal was 1.35 ± 0.0812 log2FC.

**Q.** With “CTCGAGGATATCAAGATCTGGCCTCGGCCTTTTAGTAGGAACCTCTAGCTAGCCGACTCACTATAGGGATAATCGCCCTGAGCAAAGACC” as the sequence, how does the binding signal read?
**A.** The binding signal was 1.19 ± 0.0808 log2FC.

**Q.** “CTCGAGGATATCAAGATCTGGCCTCGGCTAGGTAAAAGGAACCTCTAGCTAGCCGACTCACTATAGGGATAATCGCCCTGAGCAAAGACC” was tested. Which binding signal did it give?
**A.** Its binding signal is -0.394 ± 0.106 log2FC.

**Q.** For “CTCGAGGATATCAAGATCTGGCCTCGGCCTTTTACATGGAACCTCTAGCTAGCCGACTCACTATAGGGATAATCGCCCTGAGCAAAGACC”, which binding signal is on record?
**A.** The binding signal was 1.85 ± 0.0771 log2FC.

**Q.** For “CTCGAGGATATCAAGATCTGGCCTCGGCCGCTTAAAAGGAACCTCTAGCTAGCCGACTCACTATAGGGATAATCGCCCTGAGCAAAGACC”, which binding signal is on record?
**A.** The binding signal was 0.46 ± 0.0911 log2FC.

**Q.** For “CTCGAGGATATCAAGATCTGGCCTCGGCCGCCCATAGGGAACCTCTAGCTAGCCGACTCACTATAGGGATAATCGCCCTGAGCAAAGACC”, which binding signal is on record?
**A.** The binding signal was -0.685 ± 0.116 log2FC.
